Measurements taken from the supplement of paper PMC6555819.

Tested on: RARb homodimer (NR concentration 270 nM)
Test: PBM binding z-score (relative to random genomic background probes); higher = stronger binding; sequences stand for … in GC…GCGATTGACAGCGTAGAATGAAGG
Procedure, shortened: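 Antibodies against each partner of ligand-free nuclear receptor dimers (one per run) detected binding on custom Agilent 4×180K protein-binding microarrays after 1 h incubation. The double-stranded probes had 34-nt variable regions carrying direct-repeat seeds, single-nucleotide variants, half-site ablations and random human genomic background sequences. Binding z-scores, from regression-normalized fluorescence, use the random background probes as reference.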

Compared with TAGCCTAGGTCATTCAGGGGCCAATATAGAAAGC, CGAACTAGGTCAGGGACAGTGAATCTCCGCACGC is lower in PBM binding z-score: 3.51 for the first, 2.17 for the second.

Going from CCTGCTAGGTCATGGTCAGCTATTCTACAGTATG to GCTCGGAGGAAAAGGTCAGAGCTTTGTCCGTAGA, the PBM binding z-score rises from 3.14 to 4.

First: ATACCAAGGTGATCGTGAGGTCGTAGATACTAAC
Second: CCGAGTAGGTTATGTGGCATTCAGGCAACGGTGA
The PBM binding z-score of the first is higher: 1.56 for the first, 0.908 for the second.

Going from CGTAGTTGGTCAAGGTCACACACGCTATAGGTAC to CCTTACGGGTCACTGACAGGTTATAGTATTTGGA, the PBM binding z-score falls from 4.23 to 3.11.

Compared with ATATGTAGGTAAGCTGGGGTCATTCAGACTAGGC, TCGAGTAGCTTAGTCGGGGCATTCAGCCAACATA is lower in PBM binding z-score: 3.48 for the first, -0.405 for the second.

Compared with ATCTCTAGGTAACCTAGTTCAGTGAATGCCGAAC, TCATATAGGTAAAAAGGTGAAAGTCCGTAAGTTA is higher in PBM binding z-score: 1.27 for the first, 2.04 for the second.

First: CCTACTGGGCCAAGGTCATTGATCAGTCAAAGCA
Second: TAGCCTAGGTCATGCGGGCCAGTACAGTGTCGGC
The PBM binding z-score of the first is higher: 3.43 for the first, 2.93 for the second.

Compared with AGAACGAGGGCAATGAGTTGATAGGACGGGTGGC, GATACAGGGTCAAGGCCAGAGTCCGCGTATTGAT is higher in PBM binding z-score: 1.01 for the first, 3.62 for the second.

First: TCTTGTAGAGCAAGCAGGTTAAGAAAGCCTGAGT
Second: ACAAACAGGTGATGAAGGTAACTCAGGCTATCAT
The PBM binding z-score of the first is lower: -0.297 for the first, 0.731 for the second.

Compared with GTACCCAGGTGAATAGGTCGTTGATGAGTAGGCG, TCTGCTAGGTCGACGATGGTCAGCTAATCTGCTA is lower in PBM binding z-score: 1.16 for the first, 0.457 for the second.

Going from ATCTCTAGGTAAATATAGTTCAGTGAATGCAAAT to CAAACTAGGTCATGGTCAAAGTCGGTTTGTGCCA, the PBM binding z-score rises from 1.1 to 3.44.
